CASP6 VEID inh = blocks human caspase-6 cleavage activity; 0.53% of 350,000 active; P55212; inhibition, % at 12.5 µM; purified caspase-6, Z-VEID-R110 cleavage fluorescence;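 active means mean inhibition across replicates at least about 35%, with every replicate also reaching that limit, limit read from the data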;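 further: 0% = median of neutral control wells and 100% = no fluorescence left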
MLL AF4-AF9 inh = MLL-AF4/AF9 protein interaction inhibition | AID 651704 | AlphaScreen, biotin-AF4 peptide binding to FLAG-AF9 | 0.47% of 350,000 active | inhibition, % at 10 µM | P42568;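 active means every replicate reaching a set inhibition limit, whatever the replicate mean, cut at about 25% in these data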;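 further: 0% = plate neutral control median and 100% = total signal loss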
Glyco luc inh = blocks N-linked glycosylation in D54 reporter cells; reporter increase, % at 12.5 µM; 0.23% of 360,000 active; D54 ERlucT glycosylation luciferase reporter, 24 h; percent of 100 nM tunicamycin response; AID 588692;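 active means mean luciferase reporter signal, scaled so untreated is 0 and the glycosylation-blocking control 100, at or above a set limit in every replicate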;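 further: luciferase carries N-glycosylation sites so blocking glycosylation raises the light; 0% = median of neutral control wells and 100% = median of 100 nM tunicamycin wells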
RAD54 branch = inhibitors of human RAD54 branch migration. Q92698. RAD54 Holliday junction branch migration, FAM/BHQ fluorescence. inhibition, % at 10.4 µM. 0.14% of 360,000 active. AID 602329;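 active means mean normalized replicate activity at least 40 and at least half of replicates scoring 40 or more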;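 further: 0% = median of neutral control wells and 100% = median of positive control wells; inhibitors cause a drop in the FAM fluorescence signal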
Target sequence (Q92698 whole entry, looked up): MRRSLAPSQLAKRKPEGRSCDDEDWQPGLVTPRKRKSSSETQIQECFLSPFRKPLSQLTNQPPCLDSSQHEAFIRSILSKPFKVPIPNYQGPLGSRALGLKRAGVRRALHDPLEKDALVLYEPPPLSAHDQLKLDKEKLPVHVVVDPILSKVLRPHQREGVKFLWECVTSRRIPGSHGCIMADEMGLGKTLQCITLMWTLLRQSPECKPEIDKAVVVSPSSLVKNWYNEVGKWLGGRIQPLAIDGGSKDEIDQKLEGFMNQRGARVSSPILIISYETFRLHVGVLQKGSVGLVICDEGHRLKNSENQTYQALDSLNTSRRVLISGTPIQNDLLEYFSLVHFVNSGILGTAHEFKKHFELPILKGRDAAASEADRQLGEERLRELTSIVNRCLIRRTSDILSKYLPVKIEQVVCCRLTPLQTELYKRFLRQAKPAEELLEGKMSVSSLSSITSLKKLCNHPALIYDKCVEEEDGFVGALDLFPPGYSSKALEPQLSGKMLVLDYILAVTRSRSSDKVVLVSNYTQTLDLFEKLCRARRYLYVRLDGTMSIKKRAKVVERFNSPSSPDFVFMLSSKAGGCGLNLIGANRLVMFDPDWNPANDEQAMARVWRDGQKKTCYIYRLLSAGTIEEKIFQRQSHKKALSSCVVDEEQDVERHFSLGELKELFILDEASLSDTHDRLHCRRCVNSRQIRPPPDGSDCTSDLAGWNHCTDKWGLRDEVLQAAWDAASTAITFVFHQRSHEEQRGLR
RAD52 inh = RAD52 (human) annealing inhibition. P43351. recombinant RAD52 DNA annealing, FRET fluorescence. inhibition, % at 18.7 µM. 0.46% of 360,000 active;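 active means every replicate showing at least 50% inhibition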
Active calls of the source: *; i = inactive; ? = inconclusive; . = no result shown; ! = a repeat was not active. Compounds with a hit are over-represented: about 1.2% of the library has one in this group of screens.

SMILES	CASP6 VEID inh	MLL AF4-AF9 inh	Glyco luc inh	RAD54 branch	RAD52 inh
Clc1ccc(-c2csc(N3CCCCCC3)n2)cc1	14	0	-4	3	-5
CC(C)N1CCc2c(sc(NC(=O)c3cc(-c4cccs4)nc4ccccc34)c2C(N)=O)C1	.	.	-5	78*	.
OC[C@@H]1[C@H](c2ccc(C#Cc3cccnc3)cc2)[C@H]2CN(Cc3ccccc3F)CCCCN12	-2	10	.	3	54*
COc1ccc(S(=O)(=O)Nc2ccc3c(c2)CC(=O)N([C@@H](C)CO)C[C@H](C)[C@@H](CN(C)CC2CCCCC2)O3)cc1	1	1	.	1	9
CCCNC(=O)N[C@H]1CC[C@@H](CC(=O)N2CCN(C)CC2)O[C@H]1CO	-1	1	.	-6	2
COCC#Cc1cnc2c(c1)C(=O)N([C@H](C)CO)C[C@@H](C)[C@H](CN(C)Cc1ccccc1F)O2	.	-1	.	.	.
O=C(CSc1nnc(-c2ccco2)n1-c1ccccc1Cl)Nc1cccc(C(=O)O)c1	55*	-7	2	4	-15
CN1CCN(CCC=C2c3ccccc3Sc3ccc(S(=O)(=O)N(C)C)cc32)CC1	-4	17	0	2	49
O=C(O)c1cccc(-n2cccc2/C=N/O)c1	.	.	2	14	.
COc1ccc(-c2sc(Nc3ccccc3)n[n+]2-c2ccccc2)cc1Br	-6	-6	2	-8	-34
O=C(Cc1ccccc1)N/N=C/c1cc(Br)cc(Cl)c1O	-3	-1	-4	.	-15
CN1CCN(CCC(=O)N2c3ccccc3Sc3ccc(C(F)(F)F)cc32)CC1	.	.	-4	18	.
COc1ccc(C#Cc2ccc([C@@H]3[C@@H](CO)N4CCCCN(Cc5ccccc5F)C[C@H]34)cc2)cc1	-9	29*	.	27	-4
C[C@H](CO)N1C[C@H](C)[C@H](CN(C)Cc2ccc(Cl)c(Cl)c2)Oc2c(NC(=O)Nc3cccc4ccccc34)cccc2C1=O	1	1	.	0	-16
COc1ccccc1NC(=O)COC(=O)c1cc2c(s1)CCC2	64*	0	-1	.	-26
C[C@H]1CN([C@@H](C)CO)C(=O)c2cc(NS(=O)(=O)c3cn(C)cn3)ccc2O[C@H]1CN(C)S(=O)(=O)c1ccc(Cl)cc1	-2	-3	.	11	3
C[C@H](CO)N1C[C@H](C)[C@@H](CN(C)Cc2ccc(Cl)c(Cl)c2)Oc2ccc(NS(=O)(=O)c3ccccc3)cc2CC1=O	-1	0	.	-6	64*
C[C@@H]1CCCCO[C@@H](CN(C)Cc2ccc3c(c2)OCO3)[C@@H](C)CN([C@@H](C)CO)C(=O)c2cc(NC(=O)Nc3ccc4c(c3)OCO4)ccc2O1	-3	12	.	7	55*
CCOc1ccc(S(=O)(=O)NCCC(=O)NCC2(N3CCCCC3)CCCCC2)cc1	50*	-1	-1	6	-5
Cc1ccc(Sc2c(CO)c(-c3ccccc3)nn2C)cc1	1	-3	29*	.	-3
CCC(=O)N1CC2(CCN(C(=O)NC(C)C)CC2)c2c(n(C)c3cc(OC)ccc23)[C@H]1CO	.	.	.	.	3
COc1ccc(-c2ccc(C3[C@@H]4CN(C(=O)Nc5ccccc5F)C[C@H]3N4)cc2)cc1 (some centres undefined)	-1	-1	.	.	38
O=C1NN(c2ccccc2)C(=O)/C1=C/c1ccc(-c2ccc(Cl)c(C(=O)O)c2)o1	55*	1	1	.	-21
C[C@@H]1CN([C@@H](C)CO)C(=O)CCCn2cc(nn2)CO[C@H]1CN(C)C(=O)Nc1ccc(N2CCN(C)CC2)cc1	-36	11	.	9	68*!
CCNc1nc(-c2cc(C)n(Cc3ccco3)c2C)cs1	51*	4	-3	.	-27
SMILES	CASP6 VEID inh	MLL AF4-AF9 inh	Glyco luc inh	RAD54 branch	RAD52 inh
CCN1CCN(c2cc(C)c3cc(NC(=O)c4ccncc4)ccc3n2)CC1	-2	-3	-3	0	-35
COc1ccc(C(=O)O/N=C/c2c(C(F)(F)F)nn(C)c2SCc2ccccc2Cl)cc1	.	.	53*	-2	.
Cc1cccc(CNc2ncnc3ccc(-c4ccoc4)cc23)c1	-1	-1	-12	-3	-10
O=C1C(NS(=O)(=O)c2ccc(Cl)cc2)=C(N2CCCCC2)C(=O)c2ccccc21	7	40*	10	.	-14
N#C/C(=C/c1cccn1-c1cccc(C(=O)O)c1)c1ccc(Cl)cc1	84*	-2	0	.	-30
COc1ccc2c3c([nH]c2c1)[C@@H](CO)N(CC1CC1)CC31CN(C(=O)Nc2cccc(F)c2)C1	0	-1	.	.	8
CCC(=O)N1CC2(C1)CN(C(=O)Nc1ccccc1F)[C@H](CO)c1[nH]c3cc(OC)ccc3c12	6	-5	.	.	2
COCCn1c(SCCN2CCOCC2)nc2c1c(=O)[nH]c(=O)n2C	36*	-1	0	-6	-1
COc1ccc(C(=O)/C=C/c2cccc(OCc3ccccc3)c2)cc1CSCC(=O)O	44*	4	6	19	-14
COc1ccc(-c2cnc3c(-c4ccc(F)cc4)cnn3c2N)cc1	-1	5	-4	-20	5
O=C(C1CCCCC1)N1CC2(C1)[C@H](c1ccccc1)[C@H](CO)N2Cc1ccc(Cl)cc1	-1	7	.	.	-6
Cc1ccc(Sc2ccc(/C=C3/C(=O)NN(c4ccccc4)C3=O)o2)cc1	24	7	8	.	0
CCCC(=O)NC(c1ccccc1)c1ccc2cccnc2c1O (centres undefined)	-3	?	-12	7	14
COc1ccc(S(=O)(=O)N[C@@H]2C=C[C@H](CC(=O)NCCc3ccncc3)O[C@@H]2CO)cc1	-9	-1	.	5	-30
COc1ccccc1N1C(=O)c2cccnc2C1=O	-3	3	0	-1	-21
Cc1csc(=O)n1CCC(=O)OCc1nnc(-c2ccc([N+](=O)[O-])cc2)o1	52*	1	4	-6	-19
O=C(CSc1ncnc2nc[nH]c12)c1ccc([N+](=O)[O-])cc1	0	-2	45*	.	3
C[C@@H]1CN([C@H](C)CO)C(=O)c2cc(C#Cc3ccc(F)cc3)cnc2O[C@H]1CN(C)S(C)(=O)=O	1	0	.	7	-16
COc1cc([C@H]2c3[nH]c4ccccc4c3C[C@H]3C(=O)N4[C@@H](c5cc(OC)c(OC)c(OC)c5)c5[nH]c6ccccc6c5C[C@H]4C(=O)N23)cc(OC)c1OC	.	.	20	-2	.
O=C1CCn2c1c(O)c1ccccc1c2=O	95*	1	0	.	i

Screening data: PubChem, Broad Institute
